Results on 30 compounds are retold here after PubChem BioAssay (EPA / NIEHS).

Activity calls are given as the source filed them. Rule for the calls: active = hit-call score of the fitted dose curve at least 0.9, where 1 is the maximum; inactive = score below 0.9.

A short description of the first test: APR_HepG2_MitoticArrest_24hr: Apredica 24-hour HepG2 Assay for Mitotic Arrest (AID 2282910). The conditions noted are these: high-content imaging, actives raise or lower the signal. The method, boiled down:
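Treatment lasted 24 hr in the human HepG2 line at 0.39–200 uM, solvent held at 0.5% DMSO. Fixed cells were stained with Hoechst 33342 and anti-phospho-histone H3, imaged at 20x, and analysed by gain- or loss-of-signal fitting against DMSO.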
With `COCCOC[C@H](CC1(C(=O)NC2CCC(C(=O)O)CC2)CCCC1)C(=O)Oc1ccc2c(c1)CCC2` (stereo not given in full), the compound was called inactive.

For `O=C(N[C@@H](Cc1ccccc1)[C@@H](O)C(=O)N1C[C@@H](O)[C@@H](O)C1)c1cc2cc(Cl)ccc2[nH]1`, the call was inactive.

For `CCCCCCCCCCCCCCCC`, the outcome was inactive.

`O=C(O)Cc1ccccc1Nc1c(Cl)cccc1Cl`: the outcome was inactive.

Consider `O=C(O)CCCCC(=O)O`, for which the compound was classed as inactive.

For the compound `CC(C)c1ccc(C(=O)N=C(N)N)cc1S(C)(=O)=O`, the compound was called inactive.

Consider `Nc1ccc(S(=O)(=O)c2ccc(N)cc2)cc1`, for which the outcome was inactive.

For the compound `Cc1ccc(Cl)cc1`, the compound was classed as inactive.

With `CC(=O)OCCOCCOCCOC(C)=O`, the compound was classed as inactive.

The term AC50 denotes the concentration at which the activity in the assay is half-maximal. Turning to `CC1=C(/C=C/C(C)=C/C=C/C(C)=C/CO)C(C)(C)CCC1`, the AC50 is 81.6 µM (active).

Turning to `Nc1nc(N)c2nc(CNc3ccc(C(=O)N[C@@H](CCC(=O)O)C(=O)O)cc3)cnc2n1`, the compound was called inactive.

Consider `CCCCCCOCCO`, for which the compound was classed as inactive.

As to `COc1ccc2c(c1)c(CC(=O)O)c(C)n2C(=O)c1ccc(Cl)cc1`, the compound was called inactive.

For `FC(F)(F)C(F)(F)C(F)(F)C(F)(F)C(F)(F)C(F)(F)CCI`, the result was inactive.

For the compound `C=CCOC(=O)c1ccccc1C(=O)OCC=C`, the outcome was inactive.

The next test is described as follows: APR_HepG2_MitoMembPot_24hr: Apredica 24-hour HepG2 Assay for Mitochondrial Membrane Potential (AID 2282911). The conditions noted are these: imaging, actives raise or lower the signal. The method, boiled down: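 HepG2, 24 hr dosing, 10 concentrations 0.39–200 uM, 0.5% DMSO final. Live-cell MitoTracker Red CMXRos 250 nM 30 min, then 3.7% formaldehyde fix. HCS fluorescence imaging, 20x; bidirectional fit vs DMSO baseline.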
For `C=CCc1ccc(O)c(OC)c1`, the compound was called inactive.

Regarding `O=c1c(O)c(-c2ccc(O)c(O)c2)oc2cc(O)cc(O)c12`, the AC50 is 64.2 µM (active).

For the compound `CCCCC(CC)COC(=O)CC(C(=O)OCC(CC)CCCC)S(=O)(=O)O` (stereo not given), the call was inactive.

With `CCOC(=O)C(C)(C)Oc1ccc(Cl)cc1`, the AC50 was 121 µM (active).

Regarding `Oc1ccc2c(c1)OC[C@@H](N1CCC(O)(c3ccc(F)cc3)CC1)[C@H]2O`, the AC50 is 58.7 µM (active).

`NC(=O)Cn1c(=O)cc(CCN2CCN(c3nccc4sccc34)CC2)c2ccc(F)cc21`: the compound was called inactive.

As to `CNCc1cc(F)ccc1Oc1ccc(Cl)c(Cl)c1`, the AC50 is 109 µM (active).

Turning to `Cc1cccc(Nc2cc(Cl)nc(SCC(=O)O)n2)c1C`, the result was inactive.

As for `CCOC(=O)CCC(=O)OCC`, the compound was classed as inactive.

As for `CCNc1cccc(C)c1`, the compound was called inactive.

As for `Nc1ccc2c(c1)C(=O)c1ccccc1C2=O`, the outcome was inactive.

`NS(=O)(=O)c1cc2c(cc1Cl)NCNS2(=O)=O`: the call was inactive.

Regarding `CCCCCCCCCCCCCO`, the compound was called inactive.

With `CN1CCCC1=O`, the compound was called inactive.

Consider `C1CCC(SSC2CCCCC2)CC1`, for which the compound was called inactive.

For `COCCOC[C@H](CC1(C(=O)NC2CCC(C(=O)O)CC2)CCCC1)C(=O)Oc1ccc2c(c1)CCC2` (stereo not given in full), the compound was classed as inactive.

For the compound `O=C(N[C@@H](Cc1ccccc1)[C@@H](O)C(=O)N1C[C@@H](O)[C@@H](O)C1)c1cc2cc(Cl)ccc2[nH]1`, the AC50 was 86.4 µM (active).

With `CCCCCCCCCCCCCCCC`, the result was inactive.

On to `O=C(O)Cc1ccccc1Nc1c(Cl)cccc1Cl`, for which the compound was classed as inactive.

Turning to `O=C(O)CCCCC(=O)O`, the result was inactive.

For the compound `CC(C)c1ccc(C(=O)N=C(N)N)cc1S(C)(=O)=O`, the outcome was inactive.

Turning to `Nc1ccc(S(=O)(=O)c2ccc(N)cc2)cc1`, the outcome was inactive.

Consider `Cc1ccc(Cl)cc1`, for which the result was inactive.

On to `CC(=O)OCCOCCOCCOC(C)=O`, for which the compound was classed as inactive.

Consider `CC1=C(/C=C/C(C)=C/C=C/C(C)=C/CO)C(C)(C)CCC1`, for which the outcome was inactive.

With `Nc1nc(N)c2nc(CNc3ccc(C(=O)N[C@@H](CCC(=O)O)C(=O)O)cc3)cnc2n1`, the call was inactive.

As for `CCCCCCOCCO`, the result was inactive.

Consider `COc1ccc2c(c1)c(CC(=O)O)c(C)n2C(=O)c1ccc(Cl)cc1`, for which the result was inactive.

With `FC(F)(F)C(F)(F)C(F)(F)C(F)(F)C(F)(F)C(F)(F)CCI`, the compound was classed as inactive.

As for `C=CCOC(=O)c1ccccc1C(=O)OCC=C`, the compound was called inactive.

A further test can be described thus: APR_HepG2_MitoMass_24hr: Apredica 24-hour HepG2 Assay for Mitochondrial Mass (AID 2282912). Particulars: high-content imaging, actives raise or lower the signal. The method, boiled down:
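HepG2, 24 hr dosing, 10 concentrations 0.39–200 uM in duplicate, DMSO 0.5% final. MitoTracker Red CMXRos 250 nM, 30 min pre-fix; 3.7% formaldehyde fix. Imaging-based fluorescence intensity; gain/loss fit vs DMSO baseline.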
As to `C=CCc1ccc(O)c(OC)c1`, the compound was called inactive.

For `O=c1c(O)c(-c2ccc(O)c(O)c2)oc2cc(O)cc(O)c12`, the call was inactive.

`CCCCC(CC)COC(=O)CC(C(=O)OCC(CC)CCCC)S(=O)(=O)O` (stereo not given): the call was inactive.

On to `CCOC(=O)C(C)(C)Oc1ccc(Cl)cc1`, for which the outcome was inactive.

In the case of `Oc1ccc2c(c1)OC[C@@H](N1CCC(O)(c3ccc(F)cc3)CC1)[C@H]2O`, the result was inactive.

Take `NC(=O)Cn1c(=O)cc(CCN2CCN(c3nccc4sccc34)CC2)c2ccc(F)cc21`: the compound was classed as inactive.

For the compound `CNCc1cc(F)ccc1Oc1ccc(Cl)c(Cl)c1`, the AC50 is 32.6 µM (active).

`Cc1cccc(Nc2cc(Cl)nc(SCC(=O)O)n2)c1C`: the outcome was inactive.

On to `CCOC(=O)CCC(=O)OCC`, for which the result was inactive.

Take `CCNc1cccc(C)c1`: the outcome was inactive.

As to `Nc1ccc2c(c1)C(=O)c1ccccc1C2=O`, the compound was called inactive.

Consider `NS(=O)(=O)c1cc2c(cc1Cl)NCNS2(=O)=O`, for which the result was inactive.

Consider `CCCCCCCCCCCCCO`, for which the result was inactive.

For `CN1CCCC1=O`, the outcome was inactive.

In the case of `C1CCC(SSC2CCCCC2)CC1`, the result was inactive.

Regarding `COCCOC[C@H](CC1(C(=O)NC2CCC(C(=O)O)CC2)CCCC1)C(=O)Oc1ccc2c(c1)CCC2` (stereo not given in full), the compound was classed as inactive.

`O=C(N[C@@H](Cc1ccccc1)[C@@H](O)C(=O)N1C[C@@H](O)[C@@H](O)C1)c1cc2cc(Cl)ccc2[nH]1`: the compound was called inactive.

Regarding `CCCCCCCCCCCCCCCC`, the result was inactive.

Take `O=C(O)Cc1ccccc1Nc1c(Cl)cccc1Cl`: the compound was classed as inactive.

On to `O=C(O)CCCCC(=O)O`, for which the call was inactive.

As to `CC(C)c1ccc(C(=O)N=C(N)N)cc1S(C)(=O)=O`, the outcome was inactive.

For `Nc1ccc(S(=O)(=O)c2ccc(N)cc2)cc1`, the result was inactive.

In the case of `Cc1ccc(Cl)cc1`, the compound was classed as inactive.

As for `CC(=O)OCCOCCOCCOC(C)=O`, the outcome was inactive.

Consider `CC1=C(/C=C/C(C)=C/C=C/C(C)=C/CO)C(C)(C)CCC1`, for which the AC50 is 113 µM (active).

For the compound `Nc1nc(N)c2nc(CNc3ccc(C(=O)N[C@@H](CCC(=O)O)C(=O)O)cc3)cnc2n1`, the compound was classed as inactive.

Regarding `CCCCCCOCCO`, the compound was classed as inactive.

As for `COc1ccc2c(c1)c(CC(=O)O)c(C)n2C(=O)c1ccc(Cl)cc1`, the outcome was inactive.

On to `FC(F)(F)C(F)(F)C(F)(F)C(F)(F)C(F)(F)C(F)(F)CCI`, for which the outcome was inactive.

For `C=CCOC(=O)c1ccccc1C(=O)OCC=C`, the result was inactive.
